These results are taken from ChEMBL document CHEMBL3433997, “St. Jude Leishmania screening dataset” (2016).

Structures are written as SMILES.

In general, inhibition refers to the change of the read-out against control, counted positive when it falls.

Holding throughout (type): functional
Test [1] concerns the target Solute carrier family 2, facilitated glucose transporter member 1 (Homo sapiens) (UniProt P11166). Nature of the test: ST_JUDE_LEISH: Cytotoxicity at 2uM final concentration against transgenic Leishmania Mexicana promastigotes LmGLUT1 that are glucose transport deficient and complemented with the human glucose transporter GLUT1. Activity is measured by DNA content using SYBR green in vitro.

Test [2] has as its target Hexose transporter 1 (Plasmodium falciparum) (UniProt O97467). The test can be described thus: ST_JUDE_LEISH: Cytotoxicity at 2uM final concentration against transgenic Leishmania Mexicana promastigotes LmPfHT that are glucose transport deficient and complemented with the Plasmodium falciparum hexose transporter. Activity is measured by DNA content using SYBR green in vitro.

Test [3] deals with Glucose transporter (Leishmania mexicana) (UniProt O61059). Nature of the test: ST_JUDE_LEISH: Cytotoxicity at 2uM final concentration against transgenic Leishmania Mexicana promastigotes LmGT2 that are glucose transport deficient and complemented with the L. Mexicana glucose transporter 2. Activity is measured by DNA content using SYBR green in vitro.

Solute carrier family 2, facilitated glucose transporter member 1 (Homo sapiens), sequence (P11166 whole entry): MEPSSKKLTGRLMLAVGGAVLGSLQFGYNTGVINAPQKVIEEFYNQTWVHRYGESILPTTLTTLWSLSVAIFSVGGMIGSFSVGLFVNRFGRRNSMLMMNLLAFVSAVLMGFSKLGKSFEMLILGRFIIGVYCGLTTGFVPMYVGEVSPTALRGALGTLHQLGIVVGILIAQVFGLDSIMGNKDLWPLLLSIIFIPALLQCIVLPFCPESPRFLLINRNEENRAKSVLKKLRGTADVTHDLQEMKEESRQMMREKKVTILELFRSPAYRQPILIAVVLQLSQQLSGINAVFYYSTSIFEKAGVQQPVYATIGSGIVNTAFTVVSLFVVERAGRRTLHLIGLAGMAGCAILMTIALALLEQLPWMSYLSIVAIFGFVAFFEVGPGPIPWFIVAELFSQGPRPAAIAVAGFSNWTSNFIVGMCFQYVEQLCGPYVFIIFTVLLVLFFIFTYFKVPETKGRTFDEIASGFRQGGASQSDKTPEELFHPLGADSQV

On to `N#Cc1ccc(/C=C/C(=O)NCCCCCN2CCN(C(=O)Nc3ccc(Cl)c(C(F)(F)F)c3)CC2)cc1`, for which the inhibition was determined as 5.8% in test [1], 4.08% in test [2] and 1.97% in test [3].
On the same counts, the results for `CSc1c(CNCCCNc2cc(=O)c3ccccc3[nH]2)[nH]c2ccccc12` are 5.89%, 4.28% and 4.96%.
The like results for `CC(=O)Nc1ncc(C(=O)Nc2cccc(-c3cccc(-c4nc5cc(F)ccc5[nH]4)c3)c2)s1` were, in that order, 1.74%, 2.62% and 1.65%.
On the same counts, the results for `Cc1cccc(NC(=O)c2cnc(N3CCN(c4ccncc4)CC3)c(Cl)c2)c1` are 23.2%, 19.8% and 6.53%.
In the case of `CC(=O)Nc1ncc(C(=O)Nc2cccc(-c3ccc(-c4nc5cc(C(F)(F)F)ccc5[nH]4)cc3)c2)s1`, the inhibition is 2.37% in test [1], 0.89% in test [2] and -0.63% in test [3].
For `CCC(C)C(COC(=O)c1cc(OC)c(OC)c(OC)c1)N(C)CCN(C)C(COC(=O)c1cc(OC)c(OC)c(OC)c1)C(C)CC` (stereo not drawn), the inhibition is 1.76% in test [1], 1.28% in test [2] and -0.47% in test [3].
On the same counts, the results for `Cc1ccc(NC(=O)c2cccc(CN3CCCN(Cc4cccc(O)c4)CC3)c2)cc1C` are 4.69%, 3.38% and 4.38%.
In the case of `Cc1c(F)cc(C(=O)NC2CC2)cc1-c1ccc2c(cnn2S(=O)(=O)c2ccc(Cl)s2)c1`, the inhibition in test [1] amounted to 3.04%; in test [2], 1.53%; in test [3], 0.9%.
On the same counts, the results for `N#Cc1ccnc(-c2ccc(CNC3CCN(CC4Cn5c(=O)ccc6ccc(F)c4c65)CC3)cc2)c1` (stereo not drawn) are 9.83%, 8.44% and 4.88%.
Consider `CCCCc1cc(NC2CCN(C)CC2)nc(Nc2ccccc2)n1`, for which the inhibition in test [1] was determined as 10.5%; in test [2], 8.07%; in test [3], 8.76%.
In the case of `COC(=O)c1cccc(NC(=O)NCCNc2ccnc(Nc3ccc(F)cc3)n2)c1`, the inhibition in test [1] was 4.31%; in test [2] it was 3.02%; in test [3], 2.45%.
In the case of `O=C(/C=C/c1ccc(Cl)c(Cl)c1)NCCCCCN1CCC(NC(=O)Nc2ccc(C(F)(F)F)cc2)C1` (stereo not drawn), the inhibition is -0.17% in test [1], -0.88% in test [2] and -3.22% in test [3].
On the same counts, the results for `CC(C)CC(=O)NC1CCN(Cc2c(-c3cccs3)nc3ccccc3c2C(=O)N[C@@H](C)C2CCCCC2)CC1` are 6.03%, 4.72% and 4.36%.
For `Cc1cc(NC(=O)c2cc(Br)ccc2Cl)n(-c2nc(C)c(C)c(=O)[nH]2)n1`, the inhibition was -1.92% in test [1], -1.98% in test [2] and -4.55% in test [3].
As for `CCC[C@@H]([C@@H](CC(C)C)C(=O)N[C@@H](CCCNc1nccc(C(F)(F)F)n1)C(=O)Nc1nccs1)N(O)C=O`, the inhibition in test [1] worked out at 3.82%; in test [2] it was 4.8%; in test [3], 3.22%.
On the same counts, the results for `CCCNCc1ccc(-c2ccc(CN(CCOC)C(=O)CCc3ccc(OC)cc3)cc2)nc1` are 0.6%, -1.02% and 1.11%.
The like results for `CN1CCN(c2ccnc3ccc(NC(=O)Nc4c(Cl)cccc4Cl)cc23)CC1` were, in that order, -2.39%, -2.3% and -1.19%.
The like results for `COc1ccc(CCNCCCCCCNCCc2ccc(Cl)cc2)c(Cl)c1OC` were, in that order, 73.4%, 16.7% and 102%.
Regarding `O=C(/C=C/c1cccc(Cl)c1)Nc1ccc2nc(CN3CCCC3)ccc2c1`, the inhibition in test [1] was found to be 3.42%; in test [2] it was 5.45%; in test [3] it was 3.23%.
The like results for `CCCCCCN1CCC(NCc2cccc3ccccc23)CC1` were, in that order, 7.18%, 12.1% and 13.7%.
On the same counts, the results for `O=C(Nc1cccc(-c2cccc(-c3nc4cc(F)ccc4[nH]3)c2)c1)c1ccoc1` are 2.86%, 1.64% and 4.95%.
Take `Cc1noc(NC(=O)c2sc3ccccc3c2O)c1C`: the inhibition in test [1] is 1.04%; in test [2] it was 0.61%; in test [3] it was -0.8%.
Consider `COc1cc2nc(N3CCN(C(=O)c4ccco4)CC3)nc(NCc3ccccc3)c2cc1OC`, for which the inhibition in test [1] was found to be 14.9%; in test [2] it was 15.2%; in test [3], 11.1%.
The like results for `COc1cc2ncnc(Nc3ccc4nc(Cc5ccccc5)[nH]c4c3)c2cc1OC` were, in that order, 1.2%, 1.95% and 2.53%.
The like results for `COc1ccc(NC(=O)N2CCCN(CCCCCNC(=O)/C=C/c3ccc(Cl)cc3)CC2)cc1Cl` were, in that order, 2.15%, 2.96% and 0.93%.
On the same counts, the results for `O=C1CCCN1CCCNCc1ccc(-c2cccc(-c3nc4cc(F)ccc4[nH]3)c2)cc1` are -2.56%, -0.8% and -2.7%.
As for `COc1cc(-c2nc(-c3ccncc3)c(-c3ccc4c(c3)CCC4=NO)[nH]2)ccc1OCCN1CCN(C)CC1`, the inhibition was 6.6% in test [1], 6.49% in test [2] and 5.31% in test [3].
On the same counts, the results for `Cc1cccc2nc(-c3cccc(-c4ccc(CNCc5ccccc5)cc4)c3)[nH]c12` are 5.37%, 3.63% and 1.78%.
The like results for `CCN(CC)CCCC(C)Nc1ccnc2cc(C#N)ccc12` (stereo not drawn) were, in that order, -0.82%, -2.04% and -3.31%.
In the case of `O=C(Nc1cccc(-c2nn3ccccc3c2-c2ccnc(Nc3cccc(F)c3)n2)c1)c1c(F)ccc(F)c1Cl`, the inhibition in test [1] stood at 9.38%; in test [2], 10.4%; in test [3] it was 6.24%.
The like results for `COc1ccc2nccc([C@@H](O)CN3CCC(NC(=O)/C=C/c4cccc(NC(C)=O)c4)CC3)c2c1` were, in that order, 3.71%, 3.46% and 4.66%.
The like results for `COc1cc(C)nc2ccc(NC(=O)Nc3ccccc3[N+](=O)[O-])cc12` were, in that order, 2.28%, 0.56% and 1.8%.
The like results for `O=C(/C=C/c1ccc(Cl)cc1)NCCCCCN1CCC(c2c[nH]c3ccccc23)CC1` were, in that order, 3.62%, 3.59% and 0.35%.
As for `O=C(Nc1ccc(Cl)cc1)c1cc(Cl)cc2nc(C(F)(F)F)[nH]c12`, the inhibition in test [1] came out at 9.28%; in test [2], 15%; in test [3], 9.44%.
The like results for `COC(=O)c1ccc(C2OC3(C(=O)c4ccccc4C3=O)C(OC)=C2Cl)cc1C(C)=O` (stereo not drawn) were, in that order, -2.44%, -0.79% and -0.7%.
On the same counts, the results for `COc1ccccc1C1CC(c2ccccc2)=NN1C(=O)c1ccco1` (stereo not drawn) are -0.28%, -0.6% and -4.34%.
